In PubChem BioAssay (NCI) one finds growth data, which are given here for 14 molecules.

Test systems include T-47D breast; BT-549 breast; MDA-MB-435 melanoma; SW-620 colon; MCF7 breast; HCT-116 colon; HCC-2998 colon; KM12 colon.
Assay in all cases: NCI-60 one-dose screen, 48 h (100 = growth as untreated, 0 = no growth, -100 = all killed)
Holding throughout (conditions): 10 µM unless noted

This is part of a sample that, as a whole, favours compounds with a hit. Of some 83,000 tested, about 20% had one in any assay.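 Negative percent growth values reflect cell death: -40 means 40% of the cells present at the start died, and -100 means all died.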 Unmarked numbers belong to inactive results. The source made the active and inactive calls. How the source made its calls: active means growth percent below 10; inactive means the rest.

Regarding `O=C(N/N=C1\SCC(=O)N1c1ccccc1)c1cc(-c2cc3ccccc3o2)nn1-c1ccccc1`, the growth is 101% in the test with T-47D breast; 101% with BT-549 breast; 102% with MDA-MB-435 melanoma; 104% in the test with SW-620 colon; 99.9% with MCF7 breast; 96.5% in the test on HCT-116 colon. Besides, the growth in the test with HCC-2998 colon is 176%; with KM12 colon it was 119%.
Regarding `Cc1ccc[n+](CC(=O)c2cccc3ccccc23)c1`, the growth with T-47D breast was 91.9%; with BT-549 breast, 93.8%; with MDA-MB-435 melanoma, 102%; in the test with SW-620 colon it was 106%; in the test on MCF7 breast, 98.6%; with HCT-116 colon, 99.6%. Besides, the growth in the test on HCC-2998 colon is 104%; in the test with KM12 colon, 103%.
As for `CC(C)(C)C(=O)/C=c1/[nH]c(=O)/c(=C/c2ccccc2O)s1`, the growth with T-47D breast was 41.3%; in the test with BT-549 breast it was 71.8%; in the test with MDA-MB-435 melanoma, -25.9% (active); with SW-620 colon, 34%; in the test with MCF7 breast, 28.1%; in the test with HCT-116 colon, 21.2%. The growth in the test with HCC-2998 colon is 77.6%; in the test on KM12 colon, 29.9%.
As to `O=C1C(Cl)=C(Nc2cccc3cc4ccccc4nc23)C(=O)c2ccccc21`, the growth in the test with T-47D breast is 37.9%; in the test on BT-549 breast it was 91.7%; in the test with MDA-MB-435 melanoma, 59%; with SW-620 colon, 31.1%; in the test on MCF7 breast, 20.1%; in the test on HCT-116 colon it was 17%. Besides, the growth in the test with HCC-2998 colon was 50.7%; in the test with KM12 colon it was 52.3%.
For `COc1ccc(NC(=O)Nc2ccc(-c3ccc(OC)c(OC)c3)nc2C)cc1`, the growth was 60.4% with T-47D breast; 50.4% in the test with BT-549 breast; 65.2% in the test on MDA-MB-435 melanoma; 64.8% with SW-620 colon; 65.1% in the test on MCF7 breast; 49.4% in the test with HCT-116 colon. Moreover, the growth is 83.1% with HCC-2998 colon and 45.3% with KM12 colon.
On to `Cc1cc2c(cc1C)N(C(=O)CCl)CCN2C(=O)CCl`, for which the growth in the test with T-47D breast was -34.5% (active); in the test with BT-549 breast, -28.3% (active); with MDA-MB-435 melanoma it was -26.9% (active); in the test with SW-620 colon it was -78.2% (active); in the test on MCF7 breast, -47.6% (active); with HCT-116 colon, -34% (active). For the same molecule, the growth is -97.9% (active) in the test with HCC-2998 colon and -85.2% (active) with KM12 colon.
As for `O=C(NC(=S)Nc1ccc(Cl)cc1)c1ccccc1`, the growth is 105% in the test with T-47D breast; 131% in the test with BT-549 breast; 96.9% with MDA-MB-435 melanoma; 109% in the test on SW-620 colon; 59.2% with MCF7 breast; 92.5% in the test with HCT-116 colon. In addition, the values for the growth in the test with HCC-2998 colon and with KM12 colon were 106% and 124%, respectively.
Consider `NC(N)=N/N=C/c1ccc([N+](=O)[O-])cc1`, for which the growth is 98.7% in the test on T-47D breast; 85.5% with BT-549 breast; 112% with MDA-MB-435 melanoma; 94.1% in the test with SW-620 colon; 93.1% with MCF7 breast; 90.6% in the test with HCT-116 colon. Further, the growth with HCC-2998 colon was 99.9%; in the test on KM12 colon, 103%.
As to `COC(=O)CCCNS(=O)(=O)c1cc(C(=O)Nc2ccc(NC(=O)c3cc(S(=O)(=O)NCCCC(=O)OC)c(O)c(O)c3O)cc2)c(O)c(O)c1O`, the growth in the test with T-47D breast is 97.2%; in the test with BT-549 breast, 99.4%; with MDA-MB-435 melanoma, 1.35% (active); in the test with SW-620 colon, 95.8%; in the test on MCF7 breast it was 73.7%; with HCT-116 colon it was 76.9%. Further, the results for the growth in the test on HCC-2998 colon and in the test on KM12 colon were 93.4% and 96%, respectively.
Consider `COc1cc(NS(=O)(=O)c2ccc(N)cc2)ncn1`, for which the growth with T-47D breast was 103%; in the test on BT-549 breast, 107%; in the test on MDA-MB-435 melanoma, 99.8%; in the test with SW-620 colon, 108%; in the test with MCF7 breast, 94.7%; with HCT-116 colon, 103%. For the same molecule, the growth in the test with HCC-2998 colon is 109%; in the test on KM12 colon, 104%.
For `COc1cc([C@@H]2c3cc4c(cc3C(OC3O[C@@H]5COC(C)O[C@H]5[C@H](O)[C@H]3O)C3COC(=O)[C@@H]32)OCO4)cc(OC)c1O` (some centres not stated), the growth is 23.9% in the test on T-47D breast; 31.4% with BT-549 breast; 50% with MDA-MB-435 melanoma; 35.6% in the test on SW-620 colon; 22.4% in the test on MCF7 breast; 41.7% in the test on HCT-116 colon. Moreover, the results for the growth with HCC-2998 colon and in the test with KM12 colon were 38.7% and 42.1%, respectively.
Turning to `O=C(Nc1ccc(-n2cc(-c3ccncc3)c(-c3ccc(O)c(Cl)c3)n2)cc1)c1ccc(Cl)c(Cl)c1`, the growth in the test with T-47D breast was 36.5%; with BT-549 breast, 29.3%; in the test on MDA-MB-435 melanoma it was 27.1%; in the test with SW-620 colon, 37.3%; in the test on MCF7 breast it was 28.5%; with HCT-116 colon, 12.3%. The values for the growth in the test with HCC-2998 colon and with KM12 colon were 33.2% and 24.6%, respectively.
As to `COc1ccc(-c2nnc(NC(=O)CN3CCN(c4cc5c(cc4F)c(=O)c(C(=O)O)cn5C4CC4)CC3)s2)cc1OC`, the growth in the test with T-47D breast was 101%; in the test with BT-549 breast, 105%; in the test on MDA-MB-435 melanoma it was 103%; with SW-620 colon, 105%; with MCF7 breast it was 106%; with HCT-116 colon it was 103%. Also, the growth was 99.6% in the test on HCC-2998 colon and 98.2% in the test on KM12 colon.
In the case of `COc1ccc2c(c1)O/C(=C/c1ccc(OCC(=O)Nc3ccc(S(N)(=O)=O)cc3)cc1)C2=O`, the growth with T-47D breast is 97.2%; in the test on BT-549 breast it was 99.6%; in the test on MDA-MB-435 melanoma, 103%; in the test with SW-620 colon, 107%; in the test with MCF7 breast, 104%; in the test on HCT-116 colon it was 95.2%. Besides, the growth with HCC-2998 colon was 105%; in the test with KM12 colon it was 99.5%.
